Screens from PubChem BioAssay.
EWS-Fli block – EWS/Fli-driven NR0B1 reporter inhibitors, primary screen, A673 cells, NR0B1 luciferase, luminescence, MLPCN library | viability-normalised | inhibition, % at 12.6 µM | hit rate 0.67% among 350,000;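 active means mean inhibition of at least 50% after viability correction, with every replicate also passing that limit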;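 further: firefly luciferase signal divided by Alamar Blue viability fluorescence both relative to DMSO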
PAX8 reporter – inhibitors of PAX8-driven TPO luciferase reporter, primary screen, RMG-I cells, single concentration | SteadyGlo, 24 h | inhibition, % at 12.6 µM | hit rate 1.2% among 360,000 | AID 652154, 2013;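 active means mean replicate inhibition at least 60% with every replicate also reaching 60%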;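 further: luciferase light reporting Pax8 driven TPO promoter activity; plate controls were median of neutral control wells for no effect and mitoxantrone controls for full effect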
LGR2 antag – inhibitors of bursicon-induced LGR2 CRE-luciferase signal, primary screen, cell-based, HEK293, CRE-luciferase reporter, bursicon stimulation | hit rate 0.35% among 380,000 | inhibition, % at 9.99 µM | bursicon-stimulated, 4 h;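 active means drop in luminescence signal, shown as inhibition above about 50% in the replicate tests, limit read from the data, passing the limit was not always enough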;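 further: agonist challenge used bursicon conditioned medium at about half maximal strength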
CF NFkB inh – inhibitors of PAF-induced NF-kB signaling, primary screen, cell-based, GFP fluorescence, uHTS | KKLEB NF-kB-GFP reporter, GFP fluorescence overnight | inhibition, % at 5 µM | hit rate 0.86% among 360,000;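 active means at least 50% inhibition at 5 µM, scaled per plate between neutral and stimulator controls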;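 further: PAF is a Pseudomonas aeruginosa culture filtrate used as stimulus; plate controls were PAF-stimulated DMSO wells for no effect and unstimulated DMSO wells for full effect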
Shn3 3UTR inh – reduction of Shn3 3'UTR firefly luciferase signal, primary screen, Schnurri-3 inhibitor project, cell-based, Clone20 osteoblasts, set 2 | inhibition, % at 12.5 µM | AID 588674, 2011 | Clone20 osteoblast Shn3 3'UTR firefly luciferase, 24 h | hit rate 0.52% among 360,000;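 active means mean inhibition of at least 75% with every replicate also reaching 75%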;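 further: 0% = median of neutral control wells and 100% = pilot-screen positive control compound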
KKLEB cytotox – cytotoxicity in KKLEB CF airway cells, primary screen, cytotoxicity control for CF NF-kB inhibitor project, cell-based, uHTS, fluorescence assay plates; KKLEB CF airway cells viability, ATPlite luminescence, overnight; stronger effect = lower value; cells stimulated with P. aeruginosa culture filtrate; activity change (cytotoxicity), % at 5 µM; hit rate 0.36% among 360,000;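 active means corrected activity change at or below -50% at 5 µM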
* = called active by the depositor. Hits are enriched below; roughly 2% of the tested compounds scored in any of these assays.

How did CCCc1ccc(-c2ccc(/C=C/C(=O)O)cc2)nc1 do in these assays?
EWS-Fli block: 56*; PAX8 reporter: -19; LGR2 antag: 58*; CF NFkB inh: -13; Shn3 3UTR inh: 29; KKLEB cytotox: -11

Results for COc1ccc(C(=O)Cn2c(C(=O)/C=C/c3ccccc3)nc3ccccc32)cc1 ?
CF NFkB inh: -4; Shn3 3UTR inh: 102*; KKLEB cytotox: -14

How did COc1ccc(-n2sc3ccccc3c2=O)cc1 do in these assays?
EWS-Fli block: -16; PAX8 reporter: -20; LGR2 antag: 30; CF NFkB inh: 63*; Shn3 3UTR inh: 23; KKLEB cytotox: -11

How did Cc1ccc(C(C)C)c(OCc2nn(CC(=O)c3ccc(Cl)cc3)c3[n+]2CCCCC3)c1 do in these assays?
EWS-Fli block: inconclusive; PAX8 reporter: 66*; CF NFkB inh: 41; Shn3 3UTR inh: 49; KKLEB cytotox: -25

How did C[C@H]1CN([C@@H](C)CO)C(=O)Cc2cc(NC(=O)Nc3ccc(F)cc3)ccc2O[C@H]1CN(C)Cc1ccc(Cl)c(Cl)c1 do in these assays?
EWS-Fli block: -12; PAX8 reporter: 110*; LGR2 antag: 5

What do the screens show for `C[C@@H]1CN([C@@H](C)CO)C(=O)c2cc(C3=CCCCC3)cnc2O[C@H]1CN(C)Cc1ccccc1C(=O)O`?
EWS-Fli block: -1; LGR2 antag: -9

How did O=C(Nc1ccc(CN2CCOCC2)cc1)c1cc2ccccn2n1 do in these assays?
EWS-Fli block: 56*; PAX8 reporter: 9; LGR2 antag: 78*; CF NFkB inh: -4; Shn3 3UTR inh: 44; KKLEB cytotox: 2

Results for CCCCC(=O)N(C)c1c(C)nc2ccc(C(=O)N3CCCCC3)cn12 ?
EWS-Fli block: 2; PAX8 reporter: -23; LGR2 antag: 100*; CF NFkB inh: 2; Shn3 3UTR inh: -10; KKLEB cytotox: -4

Results for C[C@H]1CN([C@@H](C)CO)C(=O)c2cccc(NC(=O)CCCCCC(=O)Nc3ccccc3N)c2O[C@@H]1CN(C)Cc1ccc(Cl)c(Cl)c1 ?
PAX8 reporter: 65*; LGR2 antag: -3

How did CCC(C)(C)c1ccc(OCCCC[n+]2ccc(C)cc2)c(C(C)(C)CC)c1 do in these assays?
PAX8 reporter: 85*; LGR2 antag: 34

How did CN1CCN(C(=O)C[C@H]2C[C@H]3c4cc(NS(C)(=O)=O)ccc4O[C@H]3[C@@H](CO)O2)CC1 do in these assays?
EWS-Fli block: -4; PAX8 reporter: -6; LGR2 antag: -5

How did CCOC(=O)C1CCCN(C(=O)Cn2sc3nc(C)cc(C)c3c2=O)C1 (centres undefined) do in these assays?
CF NFkB inh: 16; Shn3 3UTR inh: 97*; KKLEB cytotox: 14

How did O=C(C[C@@H]1CC[C@H]2[C@@H](COC[C@H](O)CN2Cc2cccc(F)c2)O1)NCc1cccc(F)c1 do in these assays?
EWS-Fli block: 15; PAX8 reporter: 11; LGR2 antag: 4

What do the screens show for `CC(Oc1cccc(Br)c1)C(=O)NNC(=O)c1ccccn1` (centres undefined)?
CF NFkB inh: -6; Shn3 3UTR inh: inconclusive; KKLEB cytotox: -8

What do the screens show for `C[C@H]1CCCCO[C@H](CN(C)Cc2ccccc2)[C@@H](C)CN([C@@H](C)CO)C(=O)c2cc(NS(=O)(=O)c3ccc(F)cc3)ccc2O1`?
EWS-Fli block: 9; PAX8 reporter: 20; LGR2 antag: 9

Results for C[C@H]1CCCCO[C@@H](CN(C)C)[C@@H](C)CN([C@@H](C)CO)C(=O)c2cc(NC(=O)NC3CCCCC3)ccc2O1 ?
EWS-Fli block: -3; PAX8 reporter: 2; LGR2 antag: -1

What do the screens show for `COc1ccc(-c2noc(-c3ccccc3F)n2)cc1`?
EWS-Fli block: 8; PAX8 reporter: -105; LGR2 antag: -8; CF NFkB inh: 3; Shn3 3UTR inh: -28; KKLEB cytotox: -20

What do the screens show for `CCOc1ccc(NC(=O)Nc2ccc3nsnc3c2)cc1`?
EWS-Fli block: -60; PAX8 reporter: -91; LGR2 antag: -37; CF NFkB inh: -8; Shn3 3UTR inh: -5; KKLEB cytotox: 3

Results for O=C(Nc1cccc(S(=O)(=O)N2CCCCC2)c1)c1ccc([N+](=O)[O-])o1 ?
EWS-Fli block: 42; PAX8 reporter: 76*; LGR2 antag: 0; CF NFkB inh: 88*; Shn3 3UTR inh: 69; KKLEB cytotox: -14

How did COc1ccc(S(=O)(=O)Nc2ccc3c(c2)C(=O)N([C@@H](C)CO)C[C@H](C)[C@H](CN(C)C(=O)NC2CCCCC2)O3)cc1 do in these assays?
EWS-Fli block: -4; LGR2 antag: 26

Results for CO[C@H]1CN(C)C(=O)c2ccc(NC(=O)Cc3ccccc3)cc2OC[C@H](C)N(C(C)=O)C[C@H]1C ?
EWS-Fli block: 4; LGR2 antag: -1

What do the screens show for `C[C@H](CO)N1C[C@H](C)[C@@H](CN(C)Cc2ccc(C(F)(F)F)cc2)Oc2ccc(NC(=O)Nc3ccc(C(F)(F)F)cc3)cc2CC1=O`?
EWS-Fli block: 9; PAX8 reporter: 57; LGR2 antag: 9

How did Cn1cc(/C=C(\C(=O)O)C(C(=O)O)=C2CCCCC2)c2ccccc21 do in these assays?
EWS-Fli block: 8; PAX8 reporter: 95*; LGR2 antag: 7; CF NFkB inh: -8; Shn3 3UTR inh: 9; KKLEB cytotox: 8

What do the screens show for `N#C[C@@H]1[C@H](c2ccc(C#CC3CCCCC3)cc2)[C@@H](CO)N1C(=O)c1cccc(F)c1`?
EWS-Fli block: 35; PAX8 reporter: 6; LGR2 antag: 65*

What do the screens show for `NC1=C(Br)C(=O)c2ncccc2C1=O`?
EWS-Fli block: 20; PAX8 reporter: 131*; LGR2 antag: 101*; CF NFkB inh: 79*; Shn3 3UTR inh: 97*; KKLEB cytotox: -64*
